# Some compounds were tested as several samples or in several runs, with calls that do not always agree. Active and inactive are the calls of the source. Rule for the calls: active = hit-call score of the fitted dose curve at least 0.9, where 1 is the maximum; inactive = score below 0.9.
# Experiment: ATG_TAL_CIS: Attagene CIS-FACTORIAL HepG2 Assay for human TAL Basal Promoter (AID 2282966)
# Conditions: HepG2 Attagene cis-factorial TAL promoter reporter; actives raise or lower the signal
# Method: ATG_CIS is a cell-based, multiplexed-readout assay that uses HepG2, a human liver cell line, with measurements taken at 24 hours after chemical dosing in a 24-well plate.ATG_TAL_CIS is one of 52 assay component(s) measured or calculated from the ATG_CIS assay. It is designed to make measurements of mRNA induction, a form of inducible reporter, as detected with fluorescence intensity signals by Reverse transcription polymerase chain reaction (RT-PCR) and Capillary electrophoresis technology.Data from the assay component ATG_TAL_CIS was analyzed into 1 assay endpoint. This assay endpoint, ATG_TAL_CIS, was analyzed with bidirectional fitting relative to DMSO as the negative control and baseline of activity. Using a type of inducible reporter, measures of mRNA for gain or loss-of-signal activity can be used to understand the background control at the transcription factor-level as they relate to the gene . Furthermore, this assay endpoint can be referred to as a secondary readout, because this assay has produced multiple assay endpoints where this one serves a background control function. To generalize the intended target to other relatable targets, this assay endpoint is annotated to the background measurement intended target family, where the subfamily is internal marker.
# Human liver HepG2 cells are transiently transfected with multiple reporter transcription units (MRTUs) in 6-well plates using FuGene 6 reagent (Roche; 3 ml FuGene/1 mg DNA). The MRTU constructs are regulated by a cis-regulating element (promoter). […] A major difference between the CIS and TRANS system is that in CIS activities of endogenous TFs are measured, whereas the TRANS assay evaluates changes in activities of exogenous, chimeric NR-Gal4 proteins. […] At the end of 24 hour incubation, total RNA was isolated using TriZol reagent (Invitrogen). The isolated RNA is then reverse-transcribed using oligo(dT) primer and Mo-MLV reverse transcriptase (Invitrogen) with DNAse I (Ambion) treatment for 30 min. The one-tenth of the produced cDNA was amplified by PCR using Taq DNA polymerase (Invitrogen) and two reporter sequence-specific primers. The PCR products were fluorescently labeled by primer extension with 6-arboxyfluorescein (6-FAM) 5'-labeled reporter sequence-specific primer (2 min at 95 C, 20 s at 68 C and 10 min at 72 C) and these products were digested with 5U of HpaI (New England Biolabs) for 2h at 37 C. The fragments were purified using Qiaquick PCR columns (Qiagen), analyzed on an ABI 3130xL genetic analyzer (Applied Biosystems) with peak positions identified by using a set of X-rhodamine (ROX)-labeled MapMarker1000 molecular weight standards (BioVentures). The raw capillary electrophoresis data was processed using Attagraph software (Attagene).
SMILES,outcome,AC50
O=C(Nc1ccc2[nH]ccc2c1)c1cc2cc(F)ccc2n1Cc1cccc(F)c1,inactive,
COc1ccc(OC)c(C=O)c1,inactive,
CCCCCCCCCl,inactive,
CC12CC1(C)C(=O)N(c1cc(Cl)cc(Cl)c1)C2=O (stereo not given),inactive,
Oc1ccc(-c2ccccc2)cc1,inactive,
CCSC(C)CC1CC(=O)C(C(CC)=NOC/C=C/Cl)=C(O)C1 (stereo not given),inactive,
COc1ccc(C=O)cc1OC,inactive,
O=C(O)C(F)(F)C(F)(F)C(F)(F)C(F)(F)C(F)(F)C(F)(F)C(F)(F)C(F)(F)C(F)(F)C(F)(F)F,inactive,95.5 µM (active)
CCOP(OCC)OCC,inactive,
ClCc1cccnc1,inactive,
ClCc1ccccn1,inactive,
O=C(OC1CCCCC1)c1ccccc1C(=O)OC1CCCCC1,inactive,
ClC1(Cl)C2(Cl)C3(Cl)C4(Cl)C(Cl)(Cl)C5(Cl)C3(Cl)C1(Cl)C5(Cl)C24Cl (stereo not given),inactive,
O=CC=O,inactive,
C=CCc1ccc(OC)cc1,inactive,
O=c1[nH]c(=O)[nH]c(=O)[nH]1,inactive,
OCc1ccco1,inactive,
ClCC(Cl)CCl,inactive,
Nc1ccc(Cl)cc1C(=O)c1ccccc1,inactive,
C=CC#N,inactive,

SMILES,outcome,AC50
C[C@@H](Oc1ccc(Cl)cc1Cl)C(=O)O,inactive,
COc1cc2c(cc1OC)[C@@]13CCN4CC5=CCO[C@H]6CC(=O)N2[C@H]1[C@H]6[C@H]5C[C@H]43,inactive,
Clc1ccc(C2(Cn3cncn3)CC(Br)CO2)c(Cl)c1 (stereo not given),inactive,
c1ccc(N=NNc2ccccc2)cc1,inactive,
CCNc1nc(NC(C)(C)C)nc(SC)n1,inactive,
Nc1cccc2ccccc12,inactive,
CC(C)(c1ccccc1)c1ccc(O)c(C(C)(C)c2ccccc2)c1,inactive,
N#Cc1ccccn1,inactive,
O=[N+]([O-])c1ccc2c3c(cccc13)CC2,inactive,
ClC1=C(Cl)[C@]2(Cl)[C@H]3[C@H]([C@H]4C=C[C@H]3C4)[C@@]1(Cl)C2(Cl)Cl,inactive,
C[C@H]1CCCC(=O)CCC/C=C/c2cc(O)cc(O)c2C(=O)O1,inactive,
CC(C)(C)c1cc(O)ccc1O,inactive,
CC(C)c1ccc(CO)cc1,inactive,
CCC(C)c1cccc(C(C)CC)c1O (stereo not given),inactive,
CCOC(=O)CP(=O)(OCC)OCC,inactive,
CC(=[OH+])/C=C(/C)[O-].CC(=[OH+])/C=C(/C)[O-].CC(=[OH+])/C=C(/C)[O-].[Fe],inactive,
ClCCBr,inactive,
COc1cc(-c2ccc(N)c(OC)c2)ccc1N,inactive,
CCCCCCCCC(=O)NCc1ccc(O)c(OC)c1,inactive,
